Results with a measured potency or affinity are listed apart. Calls of active or inactive are those of the source.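 The calls were made as follows: active = cell killing whose fitted half-effect concentration is at most twice the top valid dose tested; inconclusive = flat curve with 30 to 70% killing, or a poor fit; inactive = effect in the rising direction, plus the rest.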
Experiment: viability loss in A549 lung cells – cell-based, ATP luminescence, cherry-pick, set 2, cytotoxicity control, dose response (AID 1053124)

Row | Structure (SMILES) | outcome
1 | COc1ccc(S(=O)(=O)N2CCCC2CNC(=O)C(=O)NC2CCCC2)cc1 (configuration not stated) | inactive
2 | CNNC(=S)NC1CC2CC1C1C=CCC21 (configuration not stated) | inactive
3 | CC(C)CCN1C(=O)c2cccc3c(N)ccc(c23)C1=O | inactive
4 | CC(=O)N=c1c(C#N)cc2c(=O)n3ccccc3nc2n1CCCOC(C)C | inactive
5 | COC(=O)C1=CN(C)C=C(C(=O)OC)C1c1ccccc1Cl | inactive
6 | CC1CCCCC1NC(=O)CN1C(=O)c2cccc(N)c2C1=O (configuration not stated) | inactive
7 | Nc1cccc2c1C(=O)N(c1ccccc1)C2=O | inactive
8 | COCc1cc(C)nc(SCC(=O)Oc2ccc(Cl)cc2)c1C#N | inactive
9 | COc1ccc(NC(=O)C2CCC(CNS(=O)(=O)c3cccs3)CC2)cc1 (configuration not stated) | inactive
10 | CCOCCCNc1c(CC)c(C)c(C#N)c2nc3ccccc3n12 | inactive
11 | COc1cc(/C=C(\C#N)C(=O)NC(C)C)cc(Cl)c1O | inactive
12 | Cc1oc(/N=C/c2ccc(O)cc2O)c(C#N)c1C | inactive
13 | CCN1C(=O)c2cccc3c(S(=O)(=O)N(C)C)ccc1c23 | inactive
14 | Cc1ccc(C(=O)OCC(=O)Nc2c(C)nn(-c3ccccc3)c2C)c(O)c1 | inactive
15 | CCCCN(CCCC)CC(O)Cn1c2ccccc2c(=O)c2ccccc21 (configuration not stated) | inactive
16 | CCOC(=O)c1c2ccc(OCC(=O)NN)cc2n2ccccc12 | inactive

Row | Structure (SMILES) | outcome
17 | Cc1cccn2c(=O)c(/C=C(\C#N)C(N)=O)c(Oc3ccccc3)nc12 | inactive
18 | COc1cc(C(=O)NCCCNc2nc3c(C)cc(C)cc3cc2C#N)cc(OC)c1OC | inactive
19 | CCc1nc2ccc(C(=O)NCCc3c[nH]c4ccccc34)cn2c1N(C=O)CCC(C)C | inactive
20 | CCN(CC)Cc1c(O)c(Cl)cc2c(C)cc(=O)oc12 | inactive
21 | Cc1oc(/N=C/c2ccc(F)cc2)c(C#N)c1C | inactive
22 | COc1cccc2c(=O)c3c(cnn3C)n(C)c12 | inactive
23 | CC(C)c1ccc(/C=C2\Oc3c(ccc(O)c3CN3CCN(C)CC3)C2=O)cc1 | inactive
24 | O=C(O)c1ccc(N/N=C/c2ccc(-c3ccccc3Cl)o2)cc1 | inactive
25 | O=C(NCc1nnnn1-c1ccc(Cl)cc1)C1CC(=O)N(c2ccc(F)cc2)C1 (configuration not stated) | inactive
26 | Cc1c(Nc2c3ccccc3nc3ccccc23)c(=O)n(-c2ccccc2)n1C | inactive
27 | CC1CCN(C(=O)COc2cccc3c2CCN(Cc2ccccc2)C3=O)CC1 | inactive
28 | CCN(CC)c1ccc2cc(S(=O)(=O)c3ccc(Cl)cc3)c(=O)oc2c1 | inactive
29 | CC1(C)CC(=O)C2=C(C1)OC(N)=C(C#N)[C@@H]2c1ccccc1[N+](=O)[O-] | inactive
30 | Cc1nc(CCNC(=O)Cc2ccc(Cl)cc2)cs1 | inactive
31 | CCOc1ccc(C2C(C#N)=C(N)Oc3cc(O)ccc32)cc1OCC (configuration not stated) | inactive
32 | CCCN1CCc2c(sc(NC(=O)C3CCN(S(=O)(=O)c4cccs4)CC3)c2C(N)=O)C1 | inactive
